Experiments:
Conditions in all cases: concentration: 1 μM, replicates: in singlicate; n = 1
TNNI3K = system: TNNI3K
TRKA = system: T1, TRKA
T1 construct: gene NTRK1

TRKB = system: TRKB
TRKC = system: T2, TRKC
T2 construct: gene NTRK3

TRPM6 = system: TRPM6
TSSK1B = system: TSSK1B
TSSK3 = system: TSSK3
TTK = system: TTK
TXK = system: TXK
[1] = system: TYK2(JH1domain-catalytic)
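Further: KINOMEscan kinase panel screen.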

Structure (SMILES)	%Inh (TNNI3K) [%]	%Inh (TRKA) [%]	%Inh (TRKB) [%]	%Inh (TRKC) [%]	%Inh (TRPM6) [%]	%Inh (TSSK1B) [%]	%Inh (TSSK3) [%]	%Inh (TTK) [%]	%Inh (TXK) [%]	%Inh [1] [%]
Nc1cccc(-c2ccc3c(N)n[nH]c3c2)c1 [GSK2193613]	0	35	40	19	0	0	8	21	3	13
Cn1cc(-c2ccc3c(c2)CCN3C(=O)Cc2cc(F)cc(F)c2F)c2c(N)ncnc21 [GSK2634140]	0	36	0	38	8	0	8	0	13	11
Cc1nn2c(=O)cc(N3CCO[C@H](C)C3)nc2n1Cc1cccc(Cl)c1Cl [GSK2373693]	60	0	7	0	0	21	5	0	0	17
CCNC(=O)/C=C/c1n[nH]c2cc(Sc3ccccc3C(=O)NC)ccc12	22	34	0	0	0	19	13	0	0	0
COc1cc(Nc2nccc(N3CCC(NC(=O)Nc4ccc5c(c4)OCO5)C3)n2)cc(OC)c1OC (centres unmarked) [GSK1379766]	0	57	43	73	47	8	9	0	38	38
Cc1ccc(C)c(NC(=O)Nc2ccc(C)c(-c3ccc(C(=O)Nc4ccncc4)cc3)c2)c1 [GSK1398473]	59	0	0	0	2	17	2	13	25	0
Cc1ccccc1CC(=O)N1CCc2cc(-c3cn(C)c4ncnc(N)c34)ccc21 [GSK2603346]	0	39	14	21	40	0	26	0	0	0
Cc1cc(-c2c(-c3ccc(F)cc3)ncn2CCCN2CCOCC2)nc(N)n1 [SB-222517]	0	0	0	0	15	0	0	48	14	0
Cn1cc(-c2ccc3c(c2)CCN3C(=O)Cc2cc(F)cc(C(F)(F)F)c2)c2c(N)ncnc21 [GSK2635225]	47	49	49	69	36	0	15	26	0	0
COc1cccc2c(-c3ccncc3)c(-c3ccc(F)cc3)nn12 [GW468513]	6	17	11	0	9	49	21	0	6	25
Cn1cc(-c2cnc(N)c3c(-c4ccc5c(c4)CCN5C(=O)Cc4ccccc4)csc23)cn1 [GSK2593074]	0	79	80	66	15	0	0	7	9	0
NCCC(NC(=O)c1cc(Br)c(-c2ccnc3[nH]ccc23)s1)c1ccccc1.O=C(O)C(F)(F)F.O=C(O)C(F)(F)F (centres unmarked) [GSK1307810]	2	91.4	59	47	0	0	20	25	0	83
O=C(Nc1n[nH]c2cc(-c3cccs3)ccc12)C1CC1 [SB-731284]	0	3	0	3	39	0	7	10	0	28
Cl.Cl.NCC(NC(=O)c1cc(-c2cccnc2)c(-c2ccnc3[nH]ccc23)s1)c1ccccc1 (centres unmarked) [GSK1323434]	26	31	40	48	34	14	19	4	0	28
Cc1ccc(Nc2ccnc(Nc3ccc(C)c(F)c3)n2)cc1O.Cl [GW582868]	0	0	50	35	0	11	8	0	12	31
CC(C)c1nc(-c2cccc(NS(=O)(=O)c3c(F)cccc3F)c2)c(-c2ccnc(Nc3ccc(N4CCOCC4)nc3)n2)s1.Cl [GSK1723980]	52	61	0	14	27	0	19	61	92.7	45
Fc1cc(Cl)ccc1Nc1ccnc2cc(-c3ccc(CN4CCOCC4)o3)ccc12 [GW560109]	7	42	41	35	35	21	3	21	86	18
O=C(O)C(F)(F)F.O=c1[nH]ccc2nc(N[C@@H]3CCNC3)nc(Nc3cc(Cl)cc(Cl)c3)c12 [GSK2188764]	39	100	76	62	37	75	85	87	0	80
COc1ccc(C)c(Nc2ccnc(Nc3ccc(-c4cnc[nH]4)cc3)n2)c1.Cl [GW784041]	100	0	0	0	0	10	0	15	15	44
Nc1ncc(-c2ccc3nccc(-c4ccncc4)c3c2)cc1S(=O)(=O)N1CCCCC1 [GSK1693850]	1	99	0	0	0	0	7	21	0	4
CS(=O)(=O)c1cccc(CNc2nc(Nc3ccc4c(c3)CCC(=O)N4)ncc2C(F)(F)F)c1	0	98	92.9	73	0	0	0	99.6	0	89
Cc1ccc(O)cc1Nc1ccnc2ccc(C(C)(C)C)cc12 [GW856805]	6	37	42	11	21	1	0	17	98.9	54

Structure (SMILES)	%Inh (TNNI3K) [%]	%Inh (TRKA) [%]	%Inh (TRKB) [%]	%Inh (TRKC) [%]	%Inh (TRPM6) [%]	%Inh (TSSK1B) [%]	%Inh (TSSK3) [%]	%Inh (TTK) [%]	%Inh (TXK) [%]	%Inh [1] [%]
O=C(Nc1n[nH]c2nc(-c3ccccc3O)ccc12)C1CC1 [SB-711880]	0	49	17	16	0	0	0	18	0	0
O=C(Nc1n[nH]c2nc(-c3cccc(O)c3)ccc12)C1CC1 [SB-711805]	0	4	19	24	3	0	0	14	0	18
CC(=O)Nc1cn2nc(Oc3cccc(NC(=O)c4cccc(C(F)(F)F)c4)c3)ccc2n1	97	0	0	0	0	8	0	29	61	0
Cc1ccc(NC(=O)c2cccc(N3CCCCC3)c2)cc1-c1ccc(C(=O)NCC2CC2)cc1 [GSK1917008]	28	0	0	0	23	28	10	11	7	16
O=C(O)C(F)(F)F.O=c1[nH]ccc2nc(N[C@@H]3CCNC3)nc(Nc3ccc4c(c3)S(=O)(=O)CC4)c12 [GSK2181306]	11	100	92.8	84	38	69	96.5	85	26	90.8
CC(C)NCC(Cc1ccccc1)NC(=O)c1cc(Br)c(-c2ccnc3[nH]ccc23)s1.Cl.Cl (centres unmarked) [GSK1383281]	0	75	64	52	0	32	2	58	79	53
Cl.O=C(Nc1ccc(Oc2ccc3[nH]c(NC(=O)c4ccco4)nc3c2)cc1)Nc1cc(C(F)(F)F)ccc1F [GW683134]	87	98.9	98.3	97.4	1	0	6	0	16	16
CC(C)c1nc(-c2ccc(F)c(NS(=O)(=O)c3c(F)cccc3F)c2)c(-c2ccnc(Nc3ccc(N4CCOCC4)nc3)n2)s1 [GSK1804250]	18	98	0	0	7	15	24	52	85	39
CC(C)(C)c1ccc(C(=O)Nc2cn3cc(-n4ccnc4)ccc3n2)cc1	2	0	0	0	0	0	0	1	0	22
CN(C)c1ncnc2nc[nH]c12 [SKF-31736]	0	0	0	28	30	0	4	0	0	0
CCn1cnc2c(NCc3ccccc3)ncnc21 [SKF-96418]	0	0	0	11	15	0	0	16	2	0
CN(c1ccc(NC(=O)Nc2cccc(Cl)c2)cc1)c1ccnc(N)n1.Cl [GW830707]	19	57	45	89	0	3	0	0	0	0
COC(=O)Nc1nc2ccc(Oc3ccc(CC(=O)Nc4cc(C(F)(F)F)ccc4F)cc3)cc2[nH]1 [GW680903]	70	0	37	49	16	0	24	0	8	23
O=C1NC(=O)C(c2ccccc2Cl)=C1Nc1cccc(Cl)c1 [SB-342409]	98.7	0	0	9	13	100	8	0	33	12
COc1cccc(C2=C(Nc3cccc(O)c3)C(=O)NC2=O)c1 [SB-390771]	21	0	0	46	4	27	9	10	11	21
CN(c1ccc2c(c1)nc(NCc1ccccc1)n2C)c1ccnc(Nc2ccc(CS(C)(=O)=O)cc2)n1.Cl [GW811603]	0	78	77	55	0	0	37	16	78	40
Fc1cc(Cl)ccc1Nc1ccnc2cc(-c3ccc(CN4CCSCC4)o3)ccc12 [GW560106]	10	72	28	0	3	0	14	13	82	19
Cl.Cl.NC(CNC(=O)c1cc(Br)c(-c2ccnc3[nH]ccc23)s1)c1ccccc1 (centres unmarked) [GSK1322949]	0	100	91.6	85	0	7	34	38	0	71
COc1cccc(CC(=O)N2CCc3cc(-c4cn(C)c5ncnc(N)c45)ccc32)c1 [GSK2608899]	0	75	28	52	0	29	30	0	0	0
CNc1nccc(-c2ccc3c(N)n[nH]c3c2)n1 [GSK2206003]	0	52	23	3	0	0	21	37	11	46
CN(c1ccc(F)c(NC(=O)c2cccc(OC(C)(C)C#N)c2Cl)c1)c1ccc2nc(NC(=O)C3CC3)sc2n1	36	6	0	11	9	24	2	6	5	11
Cc1ccc(NC(=O)c2ccnc(N3CCCCC3)c2)cc1-c1ccc(C(=O)NCC2CC2)cc1 [GW775610]	13	58	14	0	0	0	23	0	0	19

Structure (SMILES)	%Inh (TNNI3K) [%]	%Inh (TRKA) [%]	%Inh (TRKB) [%]	%Inh (TRKC) [%]	%Inh (TRPM6) [%]	%Inh (TSSK1B) [%]	%Inh (TSSK3) [%]	%Inh (TTK) [%]	%Inh (TXK) [%]	%Inh [1] [%]
c1ccc(Oc2ccc(Nc3ccnc4cc(-c5ccc(CN6CCCCC6)o5)ccc34)cc2)nc1 [GW567143]	1	98.7	18	27	42	6	19	28	0	16
Cc1cccc(Nc2nc(N[C@H]3CCCC[C@H]3N)ncc2C(N)=O)c1.Cl [GSK986310]	31	99	55	22	0	64	33	36	0	70
CN(C)CCOc1ccc(-c2cc(-c3ccc(Cl)c(O)c3)c(-c3ccncc3)[nH]2)cc1.Cl.Cl [SB-684387]	60	9	21	36	36	0	15	0	56	8
COc1cccc(-c2nc(-c3ccccc3)[nH]c2-c2ccncc2)c1 [SB-610250]	0	0	0	22	10	10	4	16	14	18
Cc1cccc(Nc2nc(NCCN)ncc2C(N)=O)c1 [GSK1292139]	0	72	57	43	44	38	55	36	11	44
Cc1cc(-c2ccnc(Nc3cccc(C#N)c3)n2)cc(C)c1O [GSK1440913]	25	78	9	39	0	5	7	54	35	60
COc1cc(Nc2nccc(N3CCC(NS(=O)(=O)c4ccc(NC(C)=O)cc4)CC3)n2)cc(OC)c1OC [GSK1379825]	40	100	27	15	0	12	25	1	51	75
Nc1ncc(-c2cn[nH]c2)c2scc(-c3ccc4c(c3)CCN4C(=O)Cc3ccccc3)c12 [GSK2593067]	0	96.8	63	70	16	3	20	1	30	10
CCOc1nccc(-c2c(-c3ccc(F)cc3)ncn2C2CCNCC2)n1 [SB-249175]	4	47	21	18	18	0	34	0	10	45
COc1cccc(NC(=O)NCCNc2ccnc(Nc3ccc(F)cc3)n2)c1 [GSK1379879]	0	0	31	38	21	0	14	0	4	33
Nc1ncnc2scc(-c3ccc(NC(=O)Cc4cc(F)ccc4F)cc3)c12.O=C(O)C(F)(F)F [SB-731254-M]	0	62	72	71	31	0	0	0	8	2
COc1cc(Nc2ccnc3cc(-c4ccncc4)ccc23)cc(OC)c1OC.Cl [GW494610]	14	38	7	37	16	0	22	0	92.8	17
COC(=O)Nc1nc2cc(Oc3ccc(NC(=O)Nc4cccc(SC)c4)cc3)ccc2[nH]1.Cl [GW697999]	81	81	82	90	0	0	11	4	0	10
CSc1ccc(NC2=C(c3ccc(Cl)cc3)C(=O)NC2=O)cc1 [SB-317658]	2	5	0	0	0	3	0	6	23	0
CN1CCN(Cc2ccc(NC(=O)Nc3ccc(N(C)c4ccnc(Nc5ccc(CS(C)(=O)=O)cc5)n4)cc3)cc2)CC1.Cl [GW827654]	46	91.4	92	92.5	0	0	47	28	85	97.9
COc1ccc(C2=C(Nc3cccc(O)c3)C(=O)NC2=O)cc1 [SB-390766]	27	0	41	51	30	8	12	0	8	25
CN(C)CCNS(=O)(=O)c1ccc(-c2ccnc3[nH]ccc23)cc1 [GSK977620]	3	93.4	63	54	0	58	15	50	91	46
CN(c1ccc(NC(=O)N2CCN(CCCN3CCOCC3)CC2)cc1)c1ccnc(Nc2ccc(CS(C)(=O)=O)cc2)n1.Cl [GW830899]	5	0	0	0	0	3	0	26	38	31
O=C(Nc1n[nH]c2nc(-c3ccccc3)ccc12)C1CC1 [SB-708999]	11	1	0	24	0	0	16	0	5	33
COC(=O)Nc1nc2ccc(Oc3ccc(NC(=O)Nc4cc(C(F)(F)F)ccc4F)cc3)cc2[nH]1.Cl [GW654607]	92.4	100	94.8	98.9	26	100	6	17	0	8
N#Cc1cnc2cc(-c3cnc(CNCCN4CCOCC4)s3)ccc2c1Nc1ccc(Oc2ccccc2)cc1 [GW664114]	2	55	42	46	48	1	8	0	71	0

Reference: article PMC5540273 (PLoS ONE, 2017)
